# How the values were obtained:
# Assay in all cases: DAPPL (digital affinity profiling via proximity ligation, sequencing); 10 mM Tris-HCl pH 7.5, 50 mM NaCl, 1 mM DTT, 4% glycerol, room temperature, 30 min; GST-TFs on glutathione beads, 16-mer random dsDNA library, 0.1% formaldehyde crosslink after washing; high values mean tight binding
# FLI1 = biological target: T1, FLI1 (Homo sapiens, UniProt Q01543 1-452); conditions: protein: recombinant; tags: N-terminal GST; dsDNA, one strand shown
# T1 sequence: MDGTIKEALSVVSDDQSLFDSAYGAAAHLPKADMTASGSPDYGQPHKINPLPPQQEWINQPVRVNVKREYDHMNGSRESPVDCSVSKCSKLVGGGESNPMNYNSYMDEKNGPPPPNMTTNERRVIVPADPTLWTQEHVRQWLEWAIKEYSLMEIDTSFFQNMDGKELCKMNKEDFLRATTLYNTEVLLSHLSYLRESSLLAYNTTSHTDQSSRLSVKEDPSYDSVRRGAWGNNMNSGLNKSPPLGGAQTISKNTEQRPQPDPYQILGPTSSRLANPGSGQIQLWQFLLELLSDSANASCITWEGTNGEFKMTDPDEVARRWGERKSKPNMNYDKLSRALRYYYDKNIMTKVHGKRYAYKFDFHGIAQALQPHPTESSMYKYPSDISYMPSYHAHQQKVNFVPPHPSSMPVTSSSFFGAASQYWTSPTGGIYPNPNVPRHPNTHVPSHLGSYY
# Outline: (§1)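 Pools of DNA-barcoded human transcription factors, expressed in yeast as GST fusions on glutathione beads and combined with a tag-only sample, were incubated with 200 nmole of a 16-mer random double-stranded DNA library. Incubation took 30 min at room temperature in Tris/NaCl/DTT/glycerol buffer and was followed by washing, 0.1% formaldehyde crosslinking, proximity ligation (BsaI/T4 ligase, 1 h, 37 °C), PCR amplification and sequencing on an Illumina NextSeq500. Binding signal is the ratio of a hexamer's read frequency for a factor to its frequency for the tag-only sample.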
# ELK1 = biological target: T2, ELK1 (Homo sapiens, UniProt P19419 1-428); conditions: protein: recombinant; tags: N-terminal GST; dsDNA, one strand shown
# T2 sequence: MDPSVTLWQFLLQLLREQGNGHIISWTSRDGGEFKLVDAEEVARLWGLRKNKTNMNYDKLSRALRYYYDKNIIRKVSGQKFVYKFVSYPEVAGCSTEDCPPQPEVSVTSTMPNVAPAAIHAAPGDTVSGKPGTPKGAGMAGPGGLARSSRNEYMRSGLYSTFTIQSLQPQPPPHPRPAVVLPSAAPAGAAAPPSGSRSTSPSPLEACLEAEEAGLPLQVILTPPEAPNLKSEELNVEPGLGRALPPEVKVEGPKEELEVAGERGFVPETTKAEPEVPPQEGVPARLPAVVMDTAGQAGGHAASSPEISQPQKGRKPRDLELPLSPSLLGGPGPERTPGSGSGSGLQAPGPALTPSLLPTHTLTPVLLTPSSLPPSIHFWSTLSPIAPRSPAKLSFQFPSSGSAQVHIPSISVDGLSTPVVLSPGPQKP
# Outline: as §1
# GABPA = biological target: T3, GABPA (Homo sapiens, UniProt Q06546 1-454); conditions: protein: recombinant; tags: N-terminal GST; dsDNA, one strand shown
# T3 sequence: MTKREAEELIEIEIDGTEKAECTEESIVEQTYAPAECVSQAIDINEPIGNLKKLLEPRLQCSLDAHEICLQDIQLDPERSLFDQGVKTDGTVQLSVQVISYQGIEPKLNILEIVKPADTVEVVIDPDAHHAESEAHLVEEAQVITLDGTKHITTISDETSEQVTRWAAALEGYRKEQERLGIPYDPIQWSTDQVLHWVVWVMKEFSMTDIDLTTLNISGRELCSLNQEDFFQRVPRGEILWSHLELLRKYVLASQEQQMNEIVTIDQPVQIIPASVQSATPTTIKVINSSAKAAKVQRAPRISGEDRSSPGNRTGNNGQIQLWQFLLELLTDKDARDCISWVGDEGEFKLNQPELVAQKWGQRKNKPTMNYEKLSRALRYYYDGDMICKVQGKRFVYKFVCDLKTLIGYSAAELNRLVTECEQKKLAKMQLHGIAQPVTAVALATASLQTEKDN
# Outline: as §1
# ERG = biological target: T4, ERG (Homo sapiens, UniProt P11308 1-479); conditions: protein: recombinant; tags: N-terminal GST; dsDNA, one strand shown
# T4 sequence: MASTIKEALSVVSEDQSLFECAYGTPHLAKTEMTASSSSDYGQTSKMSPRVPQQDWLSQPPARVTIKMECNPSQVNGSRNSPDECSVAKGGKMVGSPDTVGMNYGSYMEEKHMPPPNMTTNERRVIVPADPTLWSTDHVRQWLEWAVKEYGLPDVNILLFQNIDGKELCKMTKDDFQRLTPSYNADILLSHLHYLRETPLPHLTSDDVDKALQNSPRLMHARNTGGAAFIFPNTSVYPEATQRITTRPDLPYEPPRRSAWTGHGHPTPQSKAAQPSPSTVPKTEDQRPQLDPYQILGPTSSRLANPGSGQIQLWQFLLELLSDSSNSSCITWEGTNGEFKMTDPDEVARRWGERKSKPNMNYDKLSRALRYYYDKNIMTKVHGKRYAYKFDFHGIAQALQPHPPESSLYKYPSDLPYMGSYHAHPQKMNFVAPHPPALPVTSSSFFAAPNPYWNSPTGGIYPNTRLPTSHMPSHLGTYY
# Outline: as §1
# ELF1 = ELF1 (Homo sapiens, UniProt P32519 1-619); conditions: protein: recombinant; tags: N-terminal GST; dsDNA, one strand shown
# Chain of ELF1 (P32519 whole entry): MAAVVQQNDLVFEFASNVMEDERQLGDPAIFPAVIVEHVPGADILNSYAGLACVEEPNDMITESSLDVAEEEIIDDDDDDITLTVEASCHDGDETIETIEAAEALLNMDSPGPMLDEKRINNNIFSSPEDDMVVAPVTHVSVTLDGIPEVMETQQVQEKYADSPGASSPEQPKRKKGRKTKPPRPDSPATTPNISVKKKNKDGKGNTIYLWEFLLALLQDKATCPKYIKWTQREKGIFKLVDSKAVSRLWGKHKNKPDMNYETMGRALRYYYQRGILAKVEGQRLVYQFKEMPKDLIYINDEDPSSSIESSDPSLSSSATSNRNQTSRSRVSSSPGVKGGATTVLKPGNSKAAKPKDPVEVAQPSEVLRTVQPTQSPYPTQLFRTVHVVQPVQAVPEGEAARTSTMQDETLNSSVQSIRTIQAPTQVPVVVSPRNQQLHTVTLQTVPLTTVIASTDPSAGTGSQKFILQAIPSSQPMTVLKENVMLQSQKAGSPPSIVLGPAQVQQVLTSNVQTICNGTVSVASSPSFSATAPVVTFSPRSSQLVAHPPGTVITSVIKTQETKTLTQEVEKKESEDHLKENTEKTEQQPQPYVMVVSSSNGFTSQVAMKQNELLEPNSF
# Outline: as §1
# EHF = biological target: T5, EHF (Homo sapiens, UniProt Q9NZC4 1-300); conditions: protein: recombinant; tags: N-terminal GST; dsDNA, one strand shown
# T5 sequence: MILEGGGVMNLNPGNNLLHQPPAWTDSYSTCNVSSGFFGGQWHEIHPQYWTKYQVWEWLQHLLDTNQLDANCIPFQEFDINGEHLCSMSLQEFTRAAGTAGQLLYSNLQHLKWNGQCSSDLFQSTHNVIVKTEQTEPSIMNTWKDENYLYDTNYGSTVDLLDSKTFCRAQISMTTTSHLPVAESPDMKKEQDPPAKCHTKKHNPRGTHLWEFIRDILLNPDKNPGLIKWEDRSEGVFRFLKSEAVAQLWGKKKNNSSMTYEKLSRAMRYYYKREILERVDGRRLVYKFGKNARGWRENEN
# Outline: as §1
# SPIB = SPIB (Homo sapiens, UniProt Q01892 1-262); conditions: protein: recombinant; tags: N-terminal GST; dsDNA, one strand shown
# Chain of SPIB (Q01892 whole entry): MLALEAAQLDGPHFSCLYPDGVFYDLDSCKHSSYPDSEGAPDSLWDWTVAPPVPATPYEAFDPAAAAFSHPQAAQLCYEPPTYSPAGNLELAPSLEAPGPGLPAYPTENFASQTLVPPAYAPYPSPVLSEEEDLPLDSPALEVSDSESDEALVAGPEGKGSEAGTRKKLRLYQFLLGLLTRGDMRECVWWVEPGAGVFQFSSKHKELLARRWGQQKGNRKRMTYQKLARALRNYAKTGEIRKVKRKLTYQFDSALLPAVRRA
# Outline: as §1
# ELK3 = biological target: T6, ELK3 (Homo sapiens, UniProt P41970 1-407); conditions: protein: recombinant; tags: N-terminal GST; dsDNA, one strand shown
# T6 sequence: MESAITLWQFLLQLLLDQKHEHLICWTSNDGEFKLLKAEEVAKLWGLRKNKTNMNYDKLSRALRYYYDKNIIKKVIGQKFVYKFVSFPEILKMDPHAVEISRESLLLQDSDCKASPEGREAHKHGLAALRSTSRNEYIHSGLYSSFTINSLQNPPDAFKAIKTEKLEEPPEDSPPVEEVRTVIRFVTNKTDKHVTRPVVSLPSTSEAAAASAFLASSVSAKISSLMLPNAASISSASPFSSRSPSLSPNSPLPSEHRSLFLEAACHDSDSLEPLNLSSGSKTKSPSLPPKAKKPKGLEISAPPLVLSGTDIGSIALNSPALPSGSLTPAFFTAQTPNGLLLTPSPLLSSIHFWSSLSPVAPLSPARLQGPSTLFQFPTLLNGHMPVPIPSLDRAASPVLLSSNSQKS
# Outline: as §1
# FEV = biological target: T7, FEV (Homo sapiens, UniProt Q99581 1-238); conditions: protein: recombinant; tags: N-terminal GST; dsDNA, one strand shown
# T7 sequence: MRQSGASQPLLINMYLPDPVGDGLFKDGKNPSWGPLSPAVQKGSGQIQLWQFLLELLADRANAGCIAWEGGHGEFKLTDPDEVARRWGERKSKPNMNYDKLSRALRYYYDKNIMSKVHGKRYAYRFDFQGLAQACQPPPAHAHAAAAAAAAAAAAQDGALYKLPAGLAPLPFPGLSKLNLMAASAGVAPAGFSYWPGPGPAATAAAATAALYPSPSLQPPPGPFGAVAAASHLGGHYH
# Outline: as §1
# ETV5 = ETV5 (Homo sapiens, UniProt P41161 1-510); conditions: protein: recombinant; tags: N-terminal GST; dsDNA, one strand shown
# Chain of ETV5 (P41161 whole entry): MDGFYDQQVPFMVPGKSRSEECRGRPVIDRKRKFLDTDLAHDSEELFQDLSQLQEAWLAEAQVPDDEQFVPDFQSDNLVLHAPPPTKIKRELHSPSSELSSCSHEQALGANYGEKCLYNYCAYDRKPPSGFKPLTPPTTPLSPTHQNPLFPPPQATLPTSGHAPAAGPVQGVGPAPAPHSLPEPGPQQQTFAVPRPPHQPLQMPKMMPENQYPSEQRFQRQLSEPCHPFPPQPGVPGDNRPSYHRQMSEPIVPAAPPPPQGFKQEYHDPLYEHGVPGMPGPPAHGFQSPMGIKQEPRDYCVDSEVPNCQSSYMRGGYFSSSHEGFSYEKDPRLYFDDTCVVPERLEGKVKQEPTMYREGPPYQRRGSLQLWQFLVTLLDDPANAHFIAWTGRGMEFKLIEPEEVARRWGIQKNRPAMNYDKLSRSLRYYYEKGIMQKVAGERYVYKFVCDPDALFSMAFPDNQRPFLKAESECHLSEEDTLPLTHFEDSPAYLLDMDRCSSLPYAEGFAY
# Outline: as §1
# HSF1 = HSF1 (Homo sapiens, UniProt Q00613 1-529); conditions: protein: recombinant; tags: N-terminal GST; chain copies: 3; dsDNA, one strand shown
# Chain of HSF1 (Q00613 whole entry): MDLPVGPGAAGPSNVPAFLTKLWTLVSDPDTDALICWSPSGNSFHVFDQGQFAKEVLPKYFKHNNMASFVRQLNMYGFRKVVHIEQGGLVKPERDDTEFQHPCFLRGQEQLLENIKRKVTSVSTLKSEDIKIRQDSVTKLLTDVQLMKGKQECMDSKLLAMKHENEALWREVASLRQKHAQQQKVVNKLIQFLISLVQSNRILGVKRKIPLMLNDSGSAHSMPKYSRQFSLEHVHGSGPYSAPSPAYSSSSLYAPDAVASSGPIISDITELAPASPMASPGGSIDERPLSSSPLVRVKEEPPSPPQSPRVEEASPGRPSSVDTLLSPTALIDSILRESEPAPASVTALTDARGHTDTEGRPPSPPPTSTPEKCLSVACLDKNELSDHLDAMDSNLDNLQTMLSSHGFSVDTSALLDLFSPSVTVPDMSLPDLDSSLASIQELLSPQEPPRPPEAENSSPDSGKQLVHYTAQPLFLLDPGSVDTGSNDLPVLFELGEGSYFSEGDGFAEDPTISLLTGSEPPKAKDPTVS
# Outline: as §1
# SPIC = biological target: T8, SPIC (Homo sapiens, UniProt Q8N5J4 1-248); conditions: protein: recombinant; tags: N-terminal GST; dsDNA, one strand shown
# T8 sequence: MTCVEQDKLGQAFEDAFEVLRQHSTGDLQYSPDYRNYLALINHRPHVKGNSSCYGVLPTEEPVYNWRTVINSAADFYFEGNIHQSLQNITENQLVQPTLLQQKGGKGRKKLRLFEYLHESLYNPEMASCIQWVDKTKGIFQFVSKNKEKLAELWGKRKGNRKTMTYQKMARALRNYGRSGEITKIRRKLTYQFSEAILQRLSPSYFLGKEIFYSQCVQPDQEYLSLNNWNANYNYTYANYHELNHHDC
# Outline: as §1
# ELF4 = ELF4 (Homo sapiens, UniProt Q99607 1-663); conditions: protein: recombinant; tags: N-terminal GST; dsDNA, one strand shown
# Chain of ELF4 (Q99607 whole entry): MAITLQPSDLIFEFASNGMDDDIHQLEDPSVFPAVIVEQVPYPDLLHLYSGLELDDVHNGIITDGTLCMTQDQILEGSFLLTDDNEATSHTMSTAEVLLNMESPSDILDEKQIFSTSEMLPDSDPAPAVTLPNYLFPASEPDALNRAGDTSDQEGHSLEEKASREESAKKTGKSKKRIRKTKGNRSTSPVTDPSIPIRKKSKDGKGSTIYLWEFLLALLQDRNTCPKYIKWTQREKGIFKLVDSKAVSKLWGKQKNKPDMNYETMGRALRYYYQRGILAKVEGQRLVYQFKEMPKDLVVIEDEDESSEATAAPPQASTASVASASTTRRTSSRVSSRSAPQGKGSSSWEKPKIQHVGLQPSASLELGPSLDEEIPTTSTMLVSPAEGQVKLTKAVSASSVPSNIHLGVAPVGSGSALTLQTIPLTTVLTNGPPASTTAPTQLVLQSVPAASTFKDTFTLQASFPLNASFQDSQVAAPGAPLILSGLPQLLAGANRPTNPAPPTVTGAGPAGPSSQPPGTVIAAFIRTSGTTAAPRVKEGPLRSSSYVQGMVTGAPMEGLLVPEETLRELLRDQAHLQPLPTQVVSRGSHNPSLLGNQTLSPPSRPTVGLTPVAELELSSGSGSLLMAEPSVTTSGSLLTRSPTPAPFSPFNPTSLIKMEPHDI
# Outline: as §1
# ELK4 = biological target: T9, ELK4 (Homo sapiens, UniProt P28324-2 1-405); conditions: protein: recombinant; tags: N-terminal GST; dsDNA, one strand shown
# T9 sequence: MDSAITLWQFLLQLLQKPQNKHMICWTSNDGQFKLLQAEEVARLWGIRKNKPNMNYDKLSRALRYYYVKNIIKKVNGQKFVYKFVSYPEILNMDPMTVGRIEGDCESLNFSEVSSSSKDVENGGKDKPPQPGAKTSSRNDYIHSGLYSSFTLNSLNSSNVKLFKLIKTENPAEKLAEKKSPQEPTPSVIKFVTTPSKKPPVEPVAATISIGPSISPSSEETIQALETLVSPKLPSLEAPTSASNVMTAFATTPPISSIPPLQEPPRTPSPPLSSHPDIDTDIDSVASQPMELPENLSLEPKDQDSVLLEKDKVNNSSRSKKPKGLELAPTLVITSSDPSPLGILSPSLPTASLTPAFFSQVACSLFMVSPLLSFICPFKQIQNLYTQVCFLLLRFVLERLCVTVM
# Outline: as §1
# ETV2 = biological target: T10, ETV2 (Homo sapiens, UniProt O00321 1-342); conditions: protein: recombinant; tags: N-terminal GST; dsDNA, one strand shown
# T10 sequence: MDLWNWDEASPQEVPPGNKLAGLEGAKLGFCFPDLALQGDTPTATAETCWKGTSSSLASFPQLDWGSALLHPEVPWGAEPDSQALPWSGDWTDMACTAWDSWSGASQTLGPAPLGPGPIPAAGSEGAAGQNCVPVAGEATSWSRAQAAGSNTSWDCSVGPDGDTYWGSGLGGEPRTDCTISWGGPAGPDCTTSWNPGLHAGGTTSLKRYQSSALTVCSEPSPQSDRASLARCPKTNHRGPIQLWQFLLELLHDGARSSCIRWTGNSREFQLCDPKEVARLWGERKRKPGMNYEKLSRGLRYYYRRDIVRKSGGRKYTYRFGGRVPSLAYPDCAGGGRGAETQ
# Outline: as §1
# ELF3 = biological target: T11, ELF3 (Homo sapiens, UniProt P78545 1-371); conditions: protein: recombinant; tags: N-terminal GST; dsDNA, one strand shown
# T11 sequence: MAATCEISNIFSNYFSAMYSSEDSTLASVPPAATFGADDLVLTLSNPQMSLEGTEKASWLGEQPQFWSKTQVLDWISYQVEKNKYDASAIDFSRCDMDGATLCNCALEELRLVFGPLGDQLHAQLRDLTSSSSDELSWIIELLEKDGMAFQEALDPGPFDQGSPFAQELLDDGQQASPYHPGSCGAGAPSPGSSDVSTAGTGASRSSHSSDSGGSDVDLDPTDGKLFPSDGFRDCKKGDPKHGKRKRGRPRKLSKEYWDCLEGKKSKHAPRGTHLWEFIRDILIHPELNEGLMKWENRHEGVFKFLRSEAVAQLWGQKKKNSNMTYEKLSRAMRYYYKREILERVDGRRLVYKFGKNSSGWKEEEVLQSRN
# Outline: as §1
# CRX = CRX (Homo sapiens, UniProt O43186 1-299); conditions: protein: recombinant; tags: N-terminal GST; dsDNA, one strand shown
# Chain of CRX (O43186 whole entry): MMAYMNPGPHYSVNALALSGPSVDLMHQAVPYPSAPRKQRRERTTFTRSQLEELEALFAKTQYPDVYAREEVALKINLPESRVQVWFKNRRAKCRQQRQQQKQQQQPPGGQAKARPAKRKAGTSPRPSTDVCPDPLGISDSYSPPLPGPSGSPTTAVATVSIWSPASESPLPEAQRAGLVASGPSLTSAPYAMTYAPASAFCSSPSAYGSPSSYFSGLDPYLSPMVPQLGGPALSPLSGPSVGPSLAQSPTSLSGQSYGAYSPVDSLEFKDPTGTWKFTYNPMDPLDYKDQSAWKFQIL
# Outline: as §1
# ETV1 = ETV1 (Homo sapiens, UniProt P50549 1-477); conditions: protein: recombinant; tags: N-terminal GST; dsDNA, one strand shown
# Chain of ETV1 (P50549 whole entry): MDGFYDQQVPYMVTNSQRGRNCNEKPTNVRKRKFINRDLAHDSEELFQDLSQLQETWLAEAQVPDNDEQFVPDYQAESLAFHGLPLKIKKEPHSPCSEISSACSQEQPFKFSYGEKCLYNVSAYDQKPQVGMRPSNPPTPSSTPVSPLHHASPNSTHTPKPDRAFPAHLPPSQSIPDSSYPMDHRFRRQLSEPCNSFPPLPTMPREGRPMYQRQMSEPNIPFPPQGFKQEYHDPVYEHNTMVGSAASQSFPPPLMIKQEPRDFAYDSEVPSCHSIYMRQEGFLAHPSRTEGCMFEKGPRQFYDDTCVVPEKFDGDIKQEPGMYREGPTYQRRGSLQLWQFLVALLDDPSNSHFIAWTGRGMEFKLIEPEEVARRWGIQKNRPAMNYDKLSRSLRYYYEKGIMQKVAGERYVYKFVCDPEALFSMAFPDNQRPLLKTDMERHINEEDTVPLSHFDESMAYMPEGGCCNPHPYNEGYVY
# Outline: as §1
sequence,measurement,setting,value
TACCTG,binding signal,FLI1,"1.13 fold enrichment (6-mer frequency, TF over GST control)"
same,binding signal,ELK1,"1.21 fold enrichment (6-mer frequency, TF over GST control)"
same,binding signal,GABPA,"1.12 fold enrichment (6-mer frequency, TF over GST control)"
same,binding signal,ERG,"1.17 fold enrichment (6-mer frequency, TF over GST control)"
same,binding signal,ELF1,"1.09 fold enrichment (6-mer frequency, TF over GST control)"
same,binding signal,EHF,"1.16 fold enrichment (6-mer frequency, TF over GST control)"
same,binding signal,SPIB,"1.25 fold enrichment (6-mer frequency, TF over GST control)"
same,binding signal,ELK3,"1.15 fold enrichment (6-mer frequency, TF over GST control)"
same,binding signal,FEV,"1.11 fold enrichment (6-mer frequency, TF over GST control)"
same,binding signal,ETV5,"1.19 fold enrichment (6-mer frequency, TF over GST control)"
same,binding signal,HSF1,"1.04 fold enrichment (6-mer frequency, TF over GST control)"
same,binding signal,SPIC,"1.04 fold enrichment (6-mer frequency, TF over GST control)"
same,binding signal,ELF4,"1.14 fold enrichment (6-mer frequency, TF over GST control)"
same,binding signal,ELK4,"1.07 fold enrichment (6-mer frequency, TF over GST control)"
same,binding signal,ETV2,"1.14 fold enrichment (6-mer frequency, TF over GST control)"
same,binding signal,ELF3,"1.15 fold enrichment (6-mer frequency, TF over GST control)"
same,binding signal,CRX,"1.11 fold enrichment (6-mer frequency, TF over GST control)"
same,binding signal,ETV1,"1.27 fold enrichment (6-mer frequency, TF over GST control)"

# From publication PMC7862700, “An all-to-all approach to the identification of sequence-specific readers for epigenetic DNA modifications on cytosine”
